For four molecules, Kd results are on record in paper PMC5540273 (PLoS ONE, 2017).
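Also: kd values determined as follow-up on hits from a single-replicate KINOMEscan panel screen.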

For this assay, the system named is RIPK2.
`COc1cc2nccc(Nc3cccc(Oc4ccccc4)c3)c2cc1OC.Cl` [GW284543] yielded a Kd of 0.44 µM.

As to `Nc1nc(-c2ccccc2F)c(-c2ccnc3ccccc23)s1` [GW560459], the Kd is over 10 µM.

`Nc1ncnc2c1ncn2-c1cccc(F)c1` [SKF-97560] yielded a dissociation constant (Kd) of over 10 µM.

`COc1ccc(Nc2nccc(N3CCC(NS(=O)(=O)c4ccc(NC(C)=O)cc4)C3)n2)cc1` (stereo not shown) [GSK1379729] gave a Kd of over 10 µM.
